Values without a mark were called inactive. A call without a number means that no potency is given here. For some assays here: Potency and affinity values are given separately. Active and inactive are the calls of the source. Unless noted, no rule for the calls is given here.
Assays:
[1] = antimalarial activity against Dd2 strain (AID 2302;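 active = growth inhibition above 50% at the single 2 µM test dose, taken to imply half-maximal potency below 2 µM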); conditions: P. falciparum Dd2 in RBCs, LDH growth readout, 72 h; at 2 µM; active compounds read high
[2] = human hepatoma cell viability loss – ATP luminescence, cytotoxicity control for P. falciparum antimalarial project, primary screen (AID 2303;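 active = inhibition above 50%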); conditions: HepG2 viability, 24-48 h, at 10 µM, active compounds read high
[3] = target: L-lactate dehydrogenase (Plasmodium falciparum (isolate CDC / Honduras)) (UniProt Q27743); assay: PfLDH activity inhibition – cell lysate, 3D7 strain, counter-screen for P. falciparum growth inhibition project (AID 2304); conditions: P. falciparum 3D7 crude extract, LDH APAD/NBT absorbance; at 2 µM; active compounds read high
Sequence of L-lactate dehydrogenase (Plasmodium falciparum (isolate CDC / Honduras)) (Q27743 whole entry, looked up): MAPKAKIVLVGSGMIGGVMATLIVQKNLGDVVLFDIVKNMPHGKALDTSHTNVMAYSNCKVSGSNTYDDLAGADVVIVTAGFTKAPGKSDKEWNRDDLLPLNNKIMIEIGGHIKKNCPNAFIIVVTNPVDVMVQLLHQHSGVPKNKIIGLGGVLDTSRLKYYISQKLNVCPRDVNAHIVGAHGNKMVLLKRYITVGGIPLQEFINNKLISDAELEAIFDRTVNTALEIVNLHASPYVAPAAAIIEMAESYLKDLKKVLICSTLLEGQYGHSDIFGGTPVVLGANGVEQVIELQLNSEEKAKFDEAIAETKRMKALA

[4] = inhibition of 3D7 malaria parasite growth – strain 3D7 (AID 2306); conditions: P. falciparum 3D7 erythrocytic growth, LDH absorbance, 72 h; at 2 µM; active compounds read high
[5] = target: Calcium-dependent protein kinase 1 (Plasmodium falciparum (isolate 3D7)) (UniProt P62344); assay: PfCDPK1 kinase inhibitors, biochemical, TCAMS library (AID 1159585; cut-off not given, nearly all actives have IC50 up to about 0.98 µM;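 also: inhibitors leave more ATP so luminescence rises with inhibition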); conditions: recombinant PfCDPK1, Kinase-Glo ATP depletion luminescence
Sequence of Calcium-dependent protein kinase 1 (Plasmodium falciparum (isolate 3D7)) (P62344 whole entry, looked up): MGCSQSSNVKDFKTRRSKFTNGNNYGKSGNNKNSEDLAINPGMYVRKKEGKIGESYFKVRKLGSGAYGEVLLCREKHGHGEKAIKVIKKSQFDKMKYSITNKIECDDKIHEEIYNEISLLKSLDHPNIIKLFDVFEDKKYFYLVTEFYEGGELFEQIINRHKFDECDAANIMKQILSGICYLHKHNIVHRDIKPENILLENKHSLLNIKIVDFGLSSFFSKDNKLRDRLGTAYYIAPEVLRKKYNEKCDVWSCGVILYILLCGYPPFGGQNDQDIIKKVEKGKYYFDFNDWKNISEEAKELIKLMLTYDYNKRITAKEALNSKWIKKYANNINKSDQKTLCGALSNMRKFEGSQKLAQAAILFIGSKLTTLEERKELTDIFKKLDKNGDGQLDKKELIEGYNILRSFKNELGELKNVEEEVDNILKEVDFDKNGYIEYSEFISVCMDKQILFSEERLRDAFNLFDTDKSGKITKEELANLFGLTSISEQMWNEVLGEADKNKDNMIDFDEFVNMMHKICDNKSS

[6] = target: Plasmodium falciparum protein kinase 6 (PK6, PF3D7_1337100) (UniProt Q8IDW1); assay: PfPK6 kinase inhibitors, biochemical, TCAMS library (AID 1159586); conditions: recombinant PfPK6, Kinase-Glo ATP depletion luminescence
Sequence of Plasmodium falciparum protein kinase 6 (PK6, PF3D7_1337100) (Q8IDW1 1-305): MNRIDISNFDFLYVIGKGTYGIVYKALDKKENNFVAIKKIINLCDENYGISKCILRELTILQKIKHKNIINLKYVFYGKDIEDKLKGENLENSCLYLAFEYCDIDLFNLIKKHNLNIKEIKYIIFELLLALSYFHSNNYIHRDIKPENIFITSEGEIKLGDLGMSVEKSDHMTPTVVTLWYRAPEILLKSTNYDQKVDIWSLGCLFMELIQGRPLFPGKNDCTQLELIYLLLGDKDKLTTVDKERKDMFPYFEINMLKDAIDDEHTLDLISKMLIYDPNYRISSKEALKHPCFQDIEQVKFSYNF

[7] = target: Protein kinase 7 (PK7), Plasmodium falciparum 3D7 (PF3D7_0213400) (UniProt Q7YTF7); assay: inhibition of Plasmodium PK7 catalytic activity – biochemical, TCAMS antimalarial set, Kinase-Glo luminescence (AID 1159587); conditions: recombinant PfPK7, Kinase-Glo ATP depletion luminescence
Sequence of Protein kinase 7 (PK7), Plasmodium falciparum 3D7 (PF3D7_0213400) (Q7YTF7 1-343): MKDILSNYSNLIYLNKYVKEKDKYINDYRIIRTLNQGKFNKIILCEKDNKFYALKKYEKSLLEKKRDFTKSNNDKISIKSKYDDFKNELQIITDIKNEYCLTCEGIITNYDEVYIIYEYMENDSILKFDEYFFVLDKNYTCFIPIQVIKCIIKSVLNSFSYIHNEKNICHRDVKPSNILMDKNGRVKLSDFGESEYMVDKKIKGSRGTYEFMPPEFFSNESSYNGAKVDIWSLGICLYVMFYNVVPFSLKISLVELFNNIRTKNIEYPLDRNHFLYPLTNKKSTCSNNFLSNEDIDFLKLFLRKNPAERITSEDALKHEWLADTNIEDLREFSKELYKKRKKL

[8] = target: Calcium-dependent protein kinase 4 (Plasmodium falciparum (isolate 3D7)) (UniProt Q8IBS5); assay: PfCDPK4 kinase inhibitors, biochemical, TCAMS library (AID 1159588; cut-off not given, nearly all actives have IC50 up to about 0.91 µM); conditions: recombinant PfCDPK4, Kinase-Glo ATP depletion luminescence
Sequence of Calcium-dependent protein kinase 4 (Plasmodium falciparum (isolate 3D7)) (Q8IBS5 whole entry, looked up): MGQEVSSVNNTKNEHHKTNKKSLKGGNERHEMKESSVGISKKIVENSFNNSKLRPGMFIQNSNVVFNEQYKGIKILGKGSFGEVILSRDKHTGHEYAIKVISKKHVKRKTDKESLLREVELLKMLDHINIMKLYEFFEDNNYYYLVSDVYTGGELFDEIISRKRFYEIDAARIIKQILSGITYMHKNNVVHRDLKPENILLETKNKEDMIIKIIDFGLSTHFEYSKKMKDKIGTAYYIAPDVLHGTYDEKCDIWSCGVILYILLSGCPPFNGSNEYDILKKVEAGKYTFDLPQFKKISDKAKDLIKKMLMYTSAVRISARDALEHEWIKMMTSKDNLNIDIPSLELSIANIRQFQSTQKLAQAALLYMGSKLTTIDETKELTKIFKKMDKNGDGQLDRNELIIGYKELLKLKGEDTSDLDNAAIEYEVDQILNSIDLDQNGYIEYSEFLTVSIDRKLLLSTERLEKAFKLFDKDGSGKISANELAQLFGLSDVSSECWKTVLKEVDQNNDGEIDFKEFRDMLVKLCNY

Row | SMILES | growth inhibition [1] | inhibition [2] | inhibition [3] | growth inhibition [4] | outcome [5] | outcome [6] | outcome [7] | outcome [8]
1 | O=C(C=Cc1ccc(Cl)c(Cl)c1)NC1CCN(CCc2ccccc2)CC1 | 13% | 6% | -8% | 97% (active) | inactive | inactive | inactive | inactive
2 | COc1ccc(C(=O)C2CCN(CCCCNC(=O)c3ccc(NC(=O)c4cc(Cl)cc(Cl)c4)cc3)CC2)cc1 | 84% (active) | 35% | 5% | 100% (active) | inactive | inactive | inactive | inactive
3 | Cc1ccc(C(=O)Nc2ccc(Nc3ccnc4cc(-c5nccs5)ccc34)cc2O)cc1 | 100% (active) | 100% (active) | 3% | 100% (active) | inactive | inactive | inactive | inactive
4 | CN(C)C(CNC(=O)c1cc(-c2ccncc2)c(-c2ccc(NC(=O)Nc3cccc(F)c3)cc2)o1)c1ccccc1 (stereo not given) | 99% (active) | 11% | 3% | 100% (active) | inactive | inactive | inactive | inactive
5 | CCOc1ccc(Br)cc1/C=C/C(=O)Nc1ccc(C2CCN(C)CC2)cc1 | 71% (active) | 30% | -2% | 100% (active) | inactive | inactive | inactive | inactive
6 | c1ccc(COc2ccccc2COc2ccccc2-c2ccc3cccnc3n2)cc1 | 95% (active) | -6% | 5% | 87% (active) | inactive | inactive | inactive | inactive
7 | COc1cccc2cc(C(=O)N[C@@H](CC(C)C)C(=O)N[C@H](/C=N/N3CCCC3=O)Cc3ccccc3)oc12 | 80% (active) | 5% | 5% | 96% (active) | inactive | inactive | inactive | inactive
8 | CNc1ccc(CNCc2cccc(-c3ccc(-c4nc5c(C)cccc5[nH]4)cc3)c2)cc1 | 83% (active) | 26% | -4% | 102% (active) | inactive | inactive | inactive | inactive
9 | Cc1ccc2cc(NCCCCCCCCON3C(N)=NC(N)=NC34CCCCC4)ccc2n1 | 80% (active) | 15% | 3% | 92% (active) | inactive | inactive | inactive | inactive
10 | CC1CN(Cc2csc(Nc3ccccc3)n2)CC(C)O1 (stereo not given) | 81% (active) | 4% | 0% | 91% (active) | inactive | inactive | inactive | inactive
11 | CC(=O)c1cccc2cc(C(=O)NC3CCC(CCN4CCc5ccc(C#N)cc5C4)CC3)[nH]c12 (stereo not given) | 17% | 12% | -4% | 100% (active) | inactive | inactive | inactive | inactive
12 | Cc1ccc(-c2nc(Nc3ccncc3)c3ccccc3n2)s1 | 34% | 6% | 1% | 95% (active) | inactive | inactive | inactive | inactive
13 | CN1CCC(NCc2ccc(-c3cccc(-c4nc5ccccc5[nH]4)c3)cc2)CC1 | 96% (active) | 50% (active) | -5% | 100% (active) | inactive | inactive | inactive | inactive
14 | Cc1[nH]c(C)c(-c2ccc(OCc3ccc(F)cc3)cc2)c(=O)c1Cl | 96% (active) | -10% | -1% | 95% (active) | inactive | inactive | inactive | inactive
15 | CCN(CCCN1CCCCC1)c1cc(C)nc(Nc2ccc(F)c(C(F)(F)F)c2)n1 | 93% (active) | 32% | 0% | 100% (active) | inactive | inactive | inactive | inactive
16 | CC(C)CNC(=S)N1CCCN(c2nc3ccc(Cl)cc3s2)CC1 | 11% | 28% | -3% | 95% (active) | inactive | inactive | inactive | inactive
17 | CN(C)CCOc1cccc(NC(=O)Nc2ccc(-c3ccccc3)cc2)c1 | 16% | 11% | -1% | 90% (active) | inactive | inactive | inactive | inactive
18 | CO/C(=C\C=C\c1cc2cc(Cl)c(Cl)cc2[nH]1)C(=O)NCCCN1CCN(c2ccncc2)CC1 | 96% (active) | 12% | 4% | 98% (active) | inactive | inactive | inactive | inactive
19 | Cc1cccc(C(=O)NC(NC(=S)Nc2cc(Cl)ccc2Cl)C(Cl)(Cl)Cl)c1 (stereo not given) | 61% (active) | -8% | 1% | 94% (active) | inactive | inactive | inactive | inactive
20 | O=C(Nc1ccc(Cl)c(Cl)c1)Nc1cc(C(F)(F)F)ccc1Cl | 85% (active) | -1% | -4% | 101% (active) | inactive | inactive | inactive | inactive

Row | SMILES | growth inhibition [1] | inhibition [2] | inhibition [3] | growth inhibition [4] | outcome [5] | outcome [6] | outcome [7] | outcome [8]
21 | CCCN=CNc1cc(-c2csc(N=C(N)N)n2)cc([N+](=O)[O-])c1 | 1% | 12% | -3% | 91% (active) | inactive | inactive | inactive | inactive
22 | COc1cc(NCCCNC(=O)c2ccc(Cl)c(Cl)c2)nc2ccccc12 | 101% (active) | 48% | 5% | 99% (active) | inactive | inactive | inactive | inactive
23 | Clc1ccc(-c2ccc(C=NNc3nc(Nc4ccccc4)nc(Nc4ccccc4)n3)o2)cc1Cl | 75% (active) | 1% | -1% | 97% (active) | inactive | inactive | inactive | inactive
24 | O=C(NC1CCN(Cc2ccccc2)CC1)c1cc(-c2cccnc2)nc2ccc(Cl)cc12 | 26% | -3% | 1% | 97% (active) | inactive | inactive | inactive | inactive
25 | COc1ccc(NC(=O)[C@H](Cc2ccccc2)Nc2cc(C)nc(NCCc3ccccc3OC)n2)cc1 | 83% (active) | 10% | 3% | 100% (active) | inactive | inactive | inactive | inactive
26 | Cc1nc2nc(N)nc(N)c2c(C)c1Cc1ccc(Cl)cc1 | 22% | 62% (active) | 0% | 94% (active) | inactive | inactive | inactive | inactive
27 | c1ccc2oc(-c3cc4ccncc4cc3OC3CCNCC3)cc2c1 | 96% (active) | 11% | -3% | 100% (active) | inactive | inactive | inactive | inactive
28 | COc1ccc(NC(=O)/C=C/c2ccc(-c3ccccc3)cc2)cc1N1CCN(C)CC1 | 46% | 21% | 6% | 90% (active) | inactive | inactive | inactive | inactive
29 | COc1cccc(CCNCc2ccc(-c3cccc(CNC4CCCC4)c3)cc2)c1 | 45% | 14% | -4% | 101% (active) | inactive | inactive | inactive | inactive
30 | CC(CN1CCN(C)CC1)C(=O)Nc1cccc(-c2ccc(-c3nc4ccc(C(F)(F)F)cc4[nH]3)cc2)c1 (stereo not given) | 98% (active) | 11% | -2% | 101% (active) | inactive | inactive | inactive | inactive
31 | CS(=O)(=O)c1cccc(-c2cnc(N)c3cc(-c4ccc5c(c4)OCO5)ccc23)c1 | 23% | 37% | 1% | 91% (active) | inactive | inactive | inactive | inactive
32 | O=C(NCc1cccc(F)c1)Nc1ccc(-c2cccc(-c3nc4ccc(F)cc4[nH]3)c2)cc1 | 2% | 31% | 7% | 88% (active) | inactive | inactive | inactive | inactive
33 | COc1cccc(NC(=O)c2cc(C(=O)Nc3cccc(OC)c3)cc([N+](=O)[O-])c2)c1 | 61% (active) | 1% | -3% | 99% (active) | inactive | inactive | inactive | inactive
34 | COc1ccc(NC(=O)[C@H](CC(C)C)Nc2cc(C)nc(NCCc3ccccc3OC)n2)cc1 | 68% (active) | 9% | -3% | 99% (active) | inactive | inactive | inactive | inactive
35 | O=C(Nc1ccc(F)cc1)c1ccc(C(=O)NC2CCN(CC3CCCCC3)CC2)cc1 | 0% | 34% | -7% | 99% (active) | inactive | inactive | inactive | inactive
36 | CC(=O)c1cccc2c(NC(=O)Nc3ccc4nccc(N5CCN(C)CC5)c4c3)cccc12 | 94% (active) | 13% | -3% | 99% (active) | inactive | inactive | inactive | inactive
37 | COc1ccccc1C1CCN(C2CCC(NC(=O)/C=C/c3ccc4c(c3)OC(F)(F)O4)CC2)CC1 (stereo not given) | 31% | 52% (active) | -2% | 98% (active) | inactive | inactive | inactive | inactive
38 | COCCNC(=O)c1ccc(OC2CCN(CC(C)=Cc3ccccc3)CC2)c(Cl)c1 | 95% (active) | 18% | 2% | 94% (active) | inactive | inactive | inactive | inactive
39 | COc1ccc2nccc([C@@H](O)CN3CCC(NC(=O)C(c4cc5ccccc5o4)N4CCN(Cc5ccccc5)CC4)CC3)c2c1 (stereo not given in full) | 75% (active) | 30% | -5% | 91% (active) | inactive | inactive | inactive | inactive
40 | CN1CCN(c2ccc(-c3cccc(NC(=O)c4ccc5ccccc5c4)c3)nn2)CC1 | 26% | 17% | -2% | 94% (active) | inactive | inactive | inactive | inactive
